Measurements: the supplement of paper PMC8728848
The sample as a whole holds a higher share of the strongest signals than the screen did.

Key:
Assay in all cases: glycan array binding signal (z-score within array); higher = stronger binding
Settings in all cases: glycan notation: IUPAC condensed, linker removed
[1] = molecular target: Gal(b1-4)GlcNAc(b1-3)GalNAc
Summary of the method: (§1)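 The binding signal is a Z-score computed within each array and averaged over linkers. Arrays of the same protein sequence at different concentrations or buffers were also averaged together. Data originate from 3228 arrays in the Consortium for Functional Glycomics database, kept only where the protein sequence was available.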

Gal6S(b1-3)GlcNAc = molecular target: Gal6S(b1-3)GlcNAc
Summary of the method: as §1

[2] = molecular target: GalNAc(a1-3)GalNAc(b1-3)Gal(a1-4)Gal(b1-4)Glc
Summary of the method: as §1

Glc(b1-6)Glc = molecular target: Glc(b1-6)Glc
Summary of the method: as §1

GlcNAc(b1-3)Fuc = molecular target: GlcNAc(b1-3)Fuc
Summary of the method: as §1

[3] = molecular target: GlcNAc(b1-3)Gal(b1-4)GlcNAc(b1-2)Man(a1-3)[GlcNAc(b1-3)Gal(b1-4)GlcNAc(b1-2)Man(a1-6)]Man(b1-4)GlcNAc(b1-4)[Fuc(a1-6)]GlcNAc
Summary of the method: as §1

[4] = molecular target: GlcNAc(b1-3)Gal(b1-4)GlcNAc(b1-3)Gal(b1-4)GlcNAc(b1-2)Man(a1-3)[GlcNAc(b1-3)Gal(b1-4)GlcNAc(b1-3)Gal(b1-4)GlcNAc(b1-2)Man(a1-6)]Man(b1-4)GlcNAc(b1-4)[Fuc(a1-6)]GlcNAc
Summary of the method: as §1

[5] = molecular target: GlcNAc(b1-3)Gal(b1-4)GlcNAc(b1-3)Gal(b1-4)GlcNAc(b1-2)[GlcNAc(b1-3)Gal(b1-4)GlcNAc(b1-3)Gal(b1-4)GlcNAc(b1-6)]Man(a1-6)[GlcNAc(b1-3)Gal(b1-4)GlcNAc(b1-3)Gal(b1-4)GlcNAc(b1-2)Man(a1-3)]Man(b1-4)GlcNAc(b1-4)[Fuc(a1-6)]GlcNAc
Summary of the method: as §1

[6] = molecular target: GlcNAc(b1-3)Gal(b1-4)GlcNAc(b1-3)Gal(b1-4)GlcNAc(b1-3)Gal(b1-4)GlcNAc(b1-3)Gal(b1-4)GlcNAc(b1-2)Man(a1-3)[GlcNAc(b1-3)Gal(b1-4)GlcNAc(b1-3)Gal(b1-4)GlcNAc(b1-3)Gal(b1-4)GlcNAc(b1-3)Gal(b1-4)GlcNAc(b1-2)Man(a1-6)]Man(b1-4)GlcNAc(b1-4)[Fuc(a1-6)]GlcNAc
Summary of the method: as §1

GlcNAc(b1-3)Man = molecular target: GlcNAc(b1-3)Man
Summary of the method: as §1

[7] = molecular target: Neu5Ac(a2-3)Gal(b1-3)GalNAc(b1-3)Gal(a1-4)Gal(b1-4)Glc
Summary of the method: as §1

Neu5Ac(a2-3)Gal(b1-4)Glc = molecular target: Neu5Ac(a2-3)Gal(b1-4)Glc
Summary of the method: as §1

[8] = molecular target: Neu5Ac(a2-3)Gal(b1-4)GlcNAc(b1-2)Man
Summary of the method: as §1

[9] = molecular target: Neu5Ac(a2-3)Gal(b1-4)GlcNAc(b1-3)Gal(b1-4)GlcNAc(b1-3)Gal(b1-4)GlcNAc(b1-2)Man(a1-3)[Neu5Ac(a2-3)Gal(b1-4)GlcNAc(b1-3)Gal(b1-4)GlcNAc(b1-3)Gal(b1-4)GlcNAc(b1-2)Man(a1-6)]GalNAc
Summary of the method: as §1

Neu5Ac(a2-6)Gal = molecular target: Neu5Ac(a2-6)Gal
Summary of the method: as §1

[10] = molecular target: Neu5Ac(a2-6)Gal(b1-3)GlcNAc(b1-3)[Gal(b1-4)GlcNAc(b1-6)]Gal(b1-4)Glc
Summary of the method: as §1

[11] = molecular target: Neu5Ac(a2-6)Gal(b1-4)GlcNAc(b1-2)Man(a1-3)[GlcNAc(b1-4)][Neu5Ac(a2-6)Gal(b1-4)GlcNAc(b1-2)Man(a1-6)]Man(b1-4)GlcNAc(b1-4)GlcNAc
Summary of the method: as §1

[12] = molecular target: Neu5Ac(a2-6)Gal(b1-4)GlcNAc(b1-2)Man(a1-3)[Neu5Ac(a2-6)Gal(b1-4)GlcNAc(b1-2)Man(a1-6)]Man(b1-4)GlcNAc(b1-4)[Fuc(a1-6)]GlcNAc
Summary of the method: as §1

[13] = molecular target: Neu5Ac(a2-6)Gal(b1-4)GlcNAc(b1-2)[Neu5Ac(a2-6)Gal(b1-4)GlcNAc(b1-4)]Man(a1-3)[GlcNAc(b1-4)][Neu5Ac(a2-6)Gal(b1-4)GlcNAc(b1-4)Man(a1-6)]Man(b1-4)GlcNAc(b1-4)GlcNAc
Summary of the method: as §1

[14] = molecular target: Neu5Ac(a2-6)Gal(b1-4)GlcNAc(b1-3)Gal(b1-4)GlcNAc(b1-3)GalNAc
Summary of the method: as §1

Neu5Ac(a2-8)Neu5Ac = molecular target: Neu5Ac(a2-8)Neu5Ac
Summary of the method: as §1

[15] = molecular target: Neu5Ac(a2-8)Neu5Ac(a2-3)Gal(b1-3)GalNAc(b1-4)[Neu5Ac(a2-8)Neu5Ac(a2-3)]Gal(b1-4)Glc
Summary of the method: as §1

[16] = molecular target: Neu5Gc(a2-8)Neu5Gc(a2-3)Gal(b1-4)GlcNAc(b1-3)Gal(b1-4)GlcNAc
Summary of the method: as §1

B1: B725 (Bifidobacterium sp) (protein)
chain: MNNTTRAVIATAAIGALLIPLAGCGNTTTSSGKTELTVWSWDASIDRAAKSFMKANPDITVKVSNVGSTEETYTALNNAAQAGSGLPDVTLIEYLAIPQFVHSDTLMDLSKVYNTAKLKDTFTPGTWNSVNINGGLYAMPADSGPMAYFYDKDVFDKAGISEPPTTWDEFYEDAKKIRATGSYITSDSGDAGLFNAMMWAMGGHAYKLNDDKLTINIAKDKGAQRFMDLWQKMRDEDLIDVHTKTWTDDWMKSLGDGSIASLISGAWMANNLLQGVPQATGKFRVALLPTIDGTPINGEYGGSGLAITKKIPDGKLDAAKKFVEYVTTNDEGIDARVSNGSFPATTKTLNQKDFLAKTTLRNTDGSDNEFFGGQKYNEIFSQAAKDVTGKWEFLPFEPYARSVYNDNMGSFFAGKTSFRTAADNWQKALKDYAKDQGFTVQ
glycan array binding signal (z-score) [1]: 0.358
glycan array binding signal (z-score) (Gal6S(b1-3)GlcNAc): -0.217
glycan array binding signal (z-score) [2]: -0.209
glycan array binding signal (z-score) (Glc(b1-6)Glc): -0.219
glycan array binding signal (z-score) (GlcNAc(b1-3)Fuc): -0.207
glycan array binding signal (z-score) [3]: -0.131
glycan array binding signal (z-score) [4]: -0.216
glycan array binding signal (z-score) [5]: -0.203
glycan array binding signal (z-score) [6]: 0.138
glycan array binding signal (z-score) (GlcNAc(b1-3)Man): -0.204
glycan array binding signal (z-score) [7]: -0.221
glycan array binding signal (z-score) (Neu5Ac(a2-3)Gal(b1-4)Glc): -0.228
glycan array binding signal (z-score) [8]: -0.207
glycan array binding signal (z-score) [9]: -0.042
glycan array binding signal (z-score) (Neu5Ac(a2-6)Gal): -0.222
glycan array binding signal (z-score) [10]: -0.205
glycan array binding signal (z-score) [11]: -0.227
glycan array binding signal (z-score) [12]: -0.217
glycan array binding signal (z-score) [13]: -0.212
glycan array binding signal (z-score) [14]: -0.214
glycan array binding signal (z-score) (Neu5Ac(a2-8)Neu5Ac): -0.215
glycan array binding signal (z-score) [15]: -0.2
glycan array binding signal (z-score) [16]: -0.198
